From ChEMBL document CHEMBL1201862, “PubChem BioAssay data set” (2004)
In all, about 400,000 compounds went through this assay and about 2,100 (0.53%) were called active. Not shown: some 14% with an inconclusive outcome. No rule for the calls is given here. The entries come from a sample that favours actives as a whole.

These compounds were tested against Ataxin-2 (Homo sapiens) (UniProt Q99700) (assay: qHTS for Inhibitors of ATXN expression.).
Assay type: functional

Sequence of Ataxin-2 (Homo sapiens) (Q99700 whole entry): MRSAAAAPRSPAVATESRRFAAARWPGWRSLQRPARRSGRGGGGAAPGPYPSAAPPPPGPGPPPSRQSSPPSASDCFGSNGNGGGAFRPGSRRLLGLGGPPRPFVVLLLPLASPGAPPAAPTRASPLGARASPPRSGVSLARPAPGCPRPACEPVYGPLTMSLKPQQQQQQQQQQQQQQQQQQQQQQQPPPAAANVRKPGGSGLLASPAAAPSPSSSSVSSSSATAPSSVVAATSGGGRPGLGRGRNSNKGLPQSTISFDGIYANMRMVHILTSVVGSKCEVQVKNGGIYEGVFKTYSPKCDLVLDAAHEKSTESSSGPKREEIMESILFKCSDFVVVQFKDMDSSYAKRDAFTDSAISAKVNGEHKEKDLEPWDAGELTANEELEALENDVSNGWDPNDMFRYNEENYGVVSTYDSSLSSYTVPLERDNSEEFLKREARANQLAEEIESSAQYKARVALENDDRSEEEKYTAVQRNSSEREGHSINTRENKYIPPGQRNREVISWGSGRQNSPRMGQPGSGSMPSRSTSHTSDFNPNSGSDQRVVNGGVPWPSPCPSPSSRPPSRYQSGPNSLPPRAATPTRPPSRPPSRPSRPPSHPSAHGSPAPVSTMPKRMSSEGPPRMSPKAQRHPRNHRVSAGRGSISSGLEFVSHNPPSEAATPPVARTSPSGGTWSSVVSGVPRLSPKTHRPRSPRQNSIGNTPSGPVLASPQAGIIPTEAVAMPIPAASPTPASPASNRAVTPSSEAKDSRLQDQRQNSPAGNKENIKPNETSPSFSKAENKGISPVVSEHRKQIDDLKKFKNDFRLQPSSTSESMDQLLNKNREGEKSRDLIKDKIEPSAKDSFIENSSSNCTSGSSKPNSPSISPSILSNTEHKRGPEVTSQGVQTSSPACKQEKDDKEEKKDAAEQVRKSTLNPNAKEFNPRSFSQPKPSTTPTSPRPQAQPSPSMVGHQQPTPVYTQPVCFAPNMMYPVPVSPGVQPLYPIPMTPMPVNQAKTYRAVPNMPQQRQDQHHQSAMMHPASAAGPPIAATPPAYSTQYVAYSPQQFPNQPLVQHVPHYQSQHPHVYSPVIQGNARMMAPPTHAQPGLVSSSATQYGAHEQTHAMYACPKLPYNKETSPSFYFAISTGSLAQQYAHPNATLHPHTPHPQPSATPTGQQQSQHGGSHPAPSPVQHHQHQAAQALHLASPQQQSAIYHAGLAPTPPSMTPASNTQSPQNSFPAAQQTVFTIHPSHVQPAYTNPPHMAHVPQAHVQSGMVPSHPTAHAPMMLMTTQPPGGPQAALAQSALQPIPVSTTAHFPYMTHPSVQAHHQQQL

Q: How did the Potency turn out when CC(C)c1cc(N2CCOCC2)n2ncc(-c3ccccc3)c2n1 was run?
A: inactive

Q: Which Potency does the source give for Cc1cccc(N=C(S)N=Nc2c(O)n(CN3CCOCC3)c3ccccc23)c1C here?
A: 6.31 µM (active)

Q: For COc1ccc(Cl)cc1NC(=O)CN1C(=O)NC(C)(Cc2ccc(OC)c(OC)c2)C1=O (stereo unspecified), which Potency is on record?
A: inactive

Q: COc1ccccc1C(=O)Nc1c(C(=O)N(C)Cc2ccccc2)sc2nc(C)c(Cl)c(C)c12 was tested. Which Potency did it give?
A: 11.2 µM (active)

Q: Which Potency does the source give for COC(=O)COc1cccc2c(=O)n(CC(=O)N3CCCCC3)ccc12 here?
A: inactive

Q: How did the Potency turn out when N#CC1=C(N)OC2=C(CC/C2=C\c2ccccc2)C1c1ccccc1 (stereo unspecified) was run?
A: inactive

Q: How did the Potency turn out when OCc1ccccc1-c1ccc2nccn2c1 was run?
A: inactive

Q: With COc1cc(OC)c2c(C)cc(=O)oc2c1C(CCN1CCOCC1)c1ccc2c(c1)OCO2 (stereo unspecified) as the compound, how does the Potency read?
A: 20 µM (active)

Q: O=c1c2ccccc2nc2ccccn12 was tested. Which Potency did it give?
A: inactive

Q: Which Potency does the source give for O=[N+]([O-])c1cc(C(F)(F)F)cc([N+](=O)[O-])c1NCCN=C(S)Nc1ccc(Cl)c(Cl)c1 here?
A: 39.8 µM (active)

Q: How did the Potency turn out when CCOc1ccc(C(=O)COC(=O)Cn2cnc3c2c(=O)n(C)c(=O)n3C)cc1 was run?
A: inactive

Q: CCN/N=C(\Cc1nc2ccccc2[nH]1)c1ccccc1 was tested. Which Potency did it give?
A: inactive

Q: With CCOCCCNC(=O)c1ccc2nc(-c3ccc(OC)c(OC)c3)c(-c3ccc(OC)c(OC)c3)nc2c1 as the compound, how does the Potency read?
A: inactive

Q: How did the Potency turn out when CC(C)CC1C(=O)N(Cc2cn(CCC3OCCO3)nn2)CCS(=O)(=O)N1Cc1ccc(-c2ccc(F)cc2)cc1 (stereo unspecified) was run?
A: 35.5 µM (active)

Q: With CCN(CC)CCNC(=O)c1ccc(NC(=O)c2cn(-c3ccccc3)nc2-c2cccs2)cc1 as the compound, how does the Potency read?
A: 39.8 µM (active)

Q: Cc1c2ccccc2nc2c(F)c(N(C)C)c(F)c(F)c12 was tested. Which Potency did it give?
A: inactive

Q: How did the Potency turn out when CCCNC(=O)c1cnn2c(C(F)F)cc(-c3ccccc3)nc12 was run?
A: inactive

Q: For O=C(Nc1ccccc1F)C(=Cc1sc(N2CCOCC2)nc1-c1ccccc1)C(=O)Nc1ccccc1F, which Potency is on record?
A: inactive

Q: O=C(Cc1nc2ccccc2[nH]1)c1ccc(Cl)cc1 was tested. Which Potency did it give?
A: inactive

Q: With O=C(c1cc(Br)c(Br)s1)N1CCc2ccccc2C1 as the compound, how does the Potency read?
A: inactive

Q: With CCN(CC)CCNS(=O)(=O)c1ccc2c3c(cccc13)C(=O)N2 as the compound, how does the Potency read?
A: inactive

Q: How did the Potency turn out when Cc1cccc2nc(-c3ccccn3)c(Nc3ccc(F)cc3)n12 was run?
A: 20 µM (active)

Q: For CC(=O)c1ccc(N2CCN(C(=O)COc3ccc4ccccc4c3)CC2)cc1, which Potency is on record?
A: inactive

Q: How did the Potency turn out when Cn1c(=O)[nH]c(=O)c2c1nc(Br)n2Cc1ccc(Cl)cc1 was run?
A: inactive

Q: With O=C(N/N=C/c1c[nH]c2ccccc12)c1cc(-c2ccc(-c3ccccc3)cc2)[nH]n1 as the compound, how does the Potency read?
A: 39.8 µM (active)

Q: How did the Potency turn out when Cc1c2c(=O)n(-c3nc4ccccc4s3)nc-2cc(O)n1Cc1ccccc1 was run?
A: inactive

Q: With CCOC(=O)C1CCN(C(=O)Cn2c(=O)c3cccn3c3cccnc32)CC1 as the compound, how does the Potency read?
A: inactive

Q: With Cn1nc(C(=O)OCC(=O)Nc2ccccc2OC(F)F)c2ccccc2c1=O as the compound, how does the Potency read?
A: inactive

Q: How did the Potency turn out when Cc1ccc2nc(N3CCC(C(=O)O)CC3)nc(-c3ccccc3)c2c1 was run?
A: inactive

Q: Which Potency does the source give for COc1ccccc1C(=O)Nc1cccc(N2CCC(NCc3cnn(-c4ccccc4)n3)CC2)c1 here?
A: 28.2 µM (active)

Q: For Cc1ccccc1CN1CCN(C(=O)c2ccc(S(=O)(=O)NCc3ccco3)cc2)CC1, which Potency is on record?
A: inactive

Q: With Cc1cc(N2CCN(C(=O)Oc3ccc([N+](=O)[O-])cc3)CC2)c2ccccc2n1 as the compound, how does the Potency read?
A: 35.5 µM (active)

Q: With CCN(Cc1ccc(OC)c(F)c1)C(=O)/C=C/c1ccc(S(=O)(=O)N2CCOCC2)cc1 as the compound, how does the Potency read?
A: inactive

Q: Which Potency does the source give for O=C1CCn2c1c(O)c1ccccc1c2=O here?
A: inactive

Q: Which Potency does the source give for O=C(OCc1cn([C@H]2CN(CC3CCCCC3)[C@@H](c3ccc(Cl)cc3)C[C@@H]2O)nn1)c1ccccc1 here?
A: 35.5 µM (active)

Q: Which Potency does the source give for Cc1cn(-c2cc(C(=O)Nc3ccc(C)c(NC(=O)C(=O)c4c[nH]c5ccccc45)c3)cc(C(F)(F)F)c2)cn1 here?
A: 20 µM (active)

Q: How did the Potency turn out when O=C(Nc1ccccc1)c1cc(S(=O)(=O)Nc2cccnc2)ccc1Cl was run?
A: inactive

Q: For COc1cccc(CN(C)Cc2cc(=O)oc3cc(O)c(Cl)cc23)c1, which Potency is on record?
A: inactive

Q: For CCN(CC)c1ccc2cc(C(N)=O)c(=N)oc2c1, which Potency is on record?
A: inactive

Q: With NC(=O)c1cc(S(=O)(=O)NCc2ccccc2)cs1 as the compound, how does the Potency read?
A: inactive

Q: How did the Potency turn out when COc1cccc(C(=O)/C=C2\Sc3ccccc3N2C)c1 was run?
A: inactive

Q: Cc1csc2ncc(C(=O)N3CCc4ccccc43)c(=O)n12 was tested. Which Potency did it give?
A: inactive

Q: CCCOc1ccc(/C=N/Nc2cccc([N+](=O)[O-])c2)c(O)c1 was tested. Which Potency did it give?
A: inactive

Q: CC(C)(C)NC(=O)CSc1nnc(NC(=O)CCc2ccccc2)s1 was tested. Which Potency did it give?
A: inactive

Q: How did the Potency turn out when CCCCc1c(-c2ccccc2OC)ncn1C1CCCC1 was run?
A: 22.4 µM (active)

Q: Which Potency does the source give for Nc1ccccc1SC(C[N+](=O)[O-])c1ccccc1 (stereo unspecified) here?
A: 39.8 µM (active)

Q: Which Potency does the source give for CCN1CCCC1CNC(=O)c1ccc2c(c1)NC(=O)/C(=C\c1ccc(C)cc1)S2 (stereo unspecified) here?
A: 35.5 µM (active)

Q: COc1ccccc1NC(=O)N(C)C[C@@H]1OCc2ccccc2-c2c(n(C)c3ccccc23)C(=O)N([C@H](C)CO)C[C@@H]1C was tested. Which Potency did it give?
A: 35.5 µM (active)

Q: How did the Potency turn out when Cc1ccc(C(=O)O)cc1-c1ccc(/C=C2\SC(=O)N(CC(=O)Nc3ccccc3)C2=O)o1 was run?
A: inactive

Q: Which Potency does the source give for Cc1c(C(=O)NCc2ccc3c(c2)cc(C)n3C)cccc1[N+](=O)[O-] here?
A: inactive

Q: CCC1(CC)Nc2ccccc2C(=O)N1c1ccc(OC)cc1 was tested. Which Potency did it give?
A: inactive

Q: For N=c1c(S(=O)(=O)c2ccc(Cl)cc2)cc2c(=O)n3ccccc3nc2n1Cc1ccco1, which Potency is on record?
A: inactive

Q: CC1(C)CNc2cc([N+](=O)[O-])ccc2S1 was tested. Which Potency did it give?
A: inactive

Q: For COCCCNC(=O)/C(C#N)=C/c1c(N2CCN(C)CC2)nc2c(C)cccn2c1=O, which Potency is on record?
A: inactive

Q: With O=S(=O)(c1ccc2ccccc2c1)N1CCc2ccccc21 as the compound, how does the Potency read?
A: inactive

Q: Which Potency does the source give for CCN(CC)S(=O)(=O)c1cc([N+](=O)[O-])ccc1NNC(=O)Nc1ccc(Cl)c(Cl)c1 here?
A: 39.8 µM (active)

Q: How did the Potency turn out when CCCCn1c(=O)[nH]c2nc3cc(N)ccc3nc2c1=O was run?
A: inactive

Q: With O=C(N/N=C/c1cc2c3c(c1O)CCCN3CCC2)c1ccccc1O as the compound, how does the Potency read?
A: inactive

Q: With Brc1ccc(C2=CC(c3ccco3)n3nnnc3N2)cc1 (stereo unspecified) as the compound, how does the Potency read?
A: inactive

Q: Which Potency does the source give for COc1ccc(Br)cc1CN1CCN(c2ncccn2)CC1 here?
A: inactive

Q: Which Potency does the source give for COc1ccc(-c2c(C#N)c(N)nc3sc(C(=O)c4ccccc4)c(N)c23)cc1 here?
A: inactive

Q: With Cc1ccc(S(=O)(=O)N2CCN(C(=O)c3cc(S(=O)(=O)N4CCOCC4)c(Cl)cc3Cl)CC2)cc1 as the compound, how does the Potency read?
A: inactive

Q: Which Potency does the source give for CC(C)c1ccc(/C=C2\Oc3c(ccc(O)c3CN3CCN(C)CC3)C2=O)cc1 here?
A: inactive

Q: How did the Potency turn out when Cc1nc(-c2ccc(S(=O)(=O)Nc3cccc(S(N)(=O)=O)c3)s2)cs1 was run?
A: inactive

Q: O=C(Cc1csc(N2CCOCC2)n1)N/N=C/c1ccccc1C(=O)O was tested. Which Potency did it give?
A: inactive

Q: How did the Potency turn out when Cc1cccc(N2CCN(C(S)=Nc3ccc4nc(N5CCN(C)CC5)cc(C)c4c3)CC2C)c1 (stereo unspecified) was run?
A: 39.8 µM (active)

Q: O=C(O)CCC(=O)N1CCN(c2nc(-c3ccccc3)c3ccccc3n2)CC1 was tested. Which Potency did it give?
A: inactive

Q: For CCOC(=O)c1cc(C#N)c(Nc2ccccc2OC)nc1C(F)(F)F, which Potency is on record?
A: inactive

Q: Which Potency does the source give for Cc1onc(-c2ccccc2Cl)c1C(=O)Nc1cc(=O)n(C)c(=O)n1C here?
A: inactive

Q: Which Potency does the source give for COC(=O)c1ccc(-c2sc3nc(N4CCOCC4)c4c(c3c2N)CC(C)(C)OC4)o1 here?
A: inactive

Q: How did the Potency turn out when O=c1c2ccccc2nc(/C=C/c2c[nH]c3ccccc23)n1CCO was run?
A: inactive

Q: With Cc1cc(C)c2c(N)c(C(=O)C(C)(C)C)sc2n1 as the compound, how does the Potency read?
A: inactive

Q: How did the Potency turn out when CCN(CC)CCCNc1oc(/C=C/c2ccccc2)nc1C#N was run?
A: inactive

Q: For NC(=O)c1ccc(Oc2ccc(Cl)cc2)c([N+](=O)[O-])c1, which Potency is on record?
A: inactive

Q: With OC[C@@H]1[C@@H](c2ccc(Cl)cc2)C(c2cccc(Cl)c2)=NN1c1ccccc1 as the compound, how does the Potency read?
A: inactive

Q: How did the Potency turn out when Nc1c(C(=O)Nc2ccccc2Br)sc2nc(-c3cccs3)ccc12 was run?
A: inactive

Q: For CCOc1ccc(-c2nnc(SCC(=O)Nc3ccc4c(c3)c3ccccc3n4CC)n2N)cc1, which Potency is on record?
A: 31.6 µM (active)

Q: With CC(C)NC(=O)COCc1cc(-c2ccc3c(c2)OCO3)on1 as the compound, how does the Potency read?
A: inactive

Q: Cc1ccc(S(=O)(=O)NCCc2cn3nc(C)c(C)nc3n2)cc1C was tested. Which Potency did it give?
A: inactive

Q: How did the Potency turn out when CCOC(=O)CNC(=O)C12CC3CC(C1)CC(c1ccc(C)cc1)(C3)C2 was run?
A: inactive

Q: Which Potency does the source give for c1ccc(COc2ncnc3c2ncn3CCCNC2CCN(Cc3ccccc3)CC2)cc1 here?
A: 39.8 µM (active)

Q: Cn1c(C(=O)NCC2CCCO2)cc2c(=O)n3ccccc3nc21 (stereo unspecified) was tested. Which Potency did it give?
A: inactive

Q: Which Potency does the source give for CC1=NN2C(=N)/C(=C\c3cc(C)n(-c4ccc(C)cc4)c3C)C(=O)N=C2S1 here?
A: inactive

Q: With CCOC(=O)c1cc2c(=O)n3ccccc3nc2n(C(C)C)/c1=N/C(=O)C(C)(C)Oc1ccc(Cl)cc1 as the compound, how does the Potency read?
A: inactive

Q: O=C(/C=C/Sc1ccccc1)c1ccc(Cl)cc1 was tested. Which Potency did it give?
A: 11.2 µM (active)

Q: With Nc1nnnn1/N=C/c1cc(Cl)ccc1O as the compound, how does the Potency read?
A: inactive

Q: Cc1cc(C)n(-c2ccc(C(=O)N3CCC(CO)(Cc4ccccc4)CC3)cc2)n1 was tested. Which Potency did it give?
A: inactive

Q: With Cc1cccc(C(=O)NCC(=O)OCC(=O)N2CCc3ccccc32)c1 as the compound, how does the Potency read?
A: inactive

Q: O=S(=O)(Nc1ccc(Cl)cc1)c1ccc(N2CCOCC2)c(NC(=S)NC2CC2)c1 was tested. Which Potency did it give?
A: inactive

Q: For COc1ccc(C2CC(c3cccc(C(F)(F)F)c3)=NN2c2ccc(S(N)(=O)=O)cc2)cc1 (stereo unspecified), which Potency is on record?
A: inactive

Q: With Cc1ccc(F)c([C@H]2[C@H]3C=CC[C@@H](C)[C@@H]3C(=O)N2Cc2ccccc2)c1 as the compound, how does the Potency read?
A: 39.8 µM (active)

Q: Which Potency does the source give for COc1ccc(Cn2c(=O)[nH]c3cc(C(=O)NCCCN4CCCC4)ccc3c2=O)cc1 here?
A: inactive

Q: For CCN1C(=O)c2cccc3c(S(=O)(=O)N4CCC(C)CC4)ccc1c23, which Potency is on record?
A: inactive

Q: Which Potency does the source give for Cc1cc(/C=C2/C(=N)N3C(c4ccccc4)=CSC3=NC2=O)c(C)n1-c1ccccc1 here?
A: inactive

Q: How did the Potency turn out when COc1ccc(Cc2c(-c3ccc(OC)c(OC)c3)nc3c(C)cc(Br)cn23)c(C)c1 was run?
A: 20 µM (active)

Q: With NC(=O)c1ccsc1NC(=O)COC(=O)CNC(=O)c1ccc(F)cc1 as the compound, how does the Potency read?
A: inactive

Q: How did the Potency turn out when COc1ccc(C2C3=C(CCCC3=O)N(CC(=O)O)C3=C2C(=O)CCC3)cc1Cl was run?
A: inactive

Q: Which Potency does the source give for Cc1cc(Nc2cccc(O)c2)c2cccc(Br)c2n1 here?
A: 8.91 µM (active)

Q: Which Potency does the source give for CCOC(=O)c1c(NC(=O)Nc2ccc(C)cc2)sc2c1CCN(C)C2 here?
A: inactive

Q: For COC(=O)c1sc2nc3c(cc2c1N)CCCC3, which Potency is on record?
A: inactive

Q: For Fc1ccc(-c2nnc3ccc(N4CCc5ccccc5C4)nn23)cc1, which Potency is on record?
A: 35.5 µM (active)
